AF4-AF9_inh = blocks AF4 peptide binding to human AF9; AID 651704; AlphaScreen, biotin-AF4 peptide binding to FLAG-AF9; 350,000 tested, 0.47% active; P42568; inhibition, % at 10 µM;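 active = every replicate reaching a set inhibition limit, whatever the replicate mean, cut at about 25% in these data; inconclusive = mean inhibition reaches that limit but some replicates miss it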;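 also: 0% = plate neutral control median and 100% = total signal loss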
Target sequence (P42568 whole entry, looked up): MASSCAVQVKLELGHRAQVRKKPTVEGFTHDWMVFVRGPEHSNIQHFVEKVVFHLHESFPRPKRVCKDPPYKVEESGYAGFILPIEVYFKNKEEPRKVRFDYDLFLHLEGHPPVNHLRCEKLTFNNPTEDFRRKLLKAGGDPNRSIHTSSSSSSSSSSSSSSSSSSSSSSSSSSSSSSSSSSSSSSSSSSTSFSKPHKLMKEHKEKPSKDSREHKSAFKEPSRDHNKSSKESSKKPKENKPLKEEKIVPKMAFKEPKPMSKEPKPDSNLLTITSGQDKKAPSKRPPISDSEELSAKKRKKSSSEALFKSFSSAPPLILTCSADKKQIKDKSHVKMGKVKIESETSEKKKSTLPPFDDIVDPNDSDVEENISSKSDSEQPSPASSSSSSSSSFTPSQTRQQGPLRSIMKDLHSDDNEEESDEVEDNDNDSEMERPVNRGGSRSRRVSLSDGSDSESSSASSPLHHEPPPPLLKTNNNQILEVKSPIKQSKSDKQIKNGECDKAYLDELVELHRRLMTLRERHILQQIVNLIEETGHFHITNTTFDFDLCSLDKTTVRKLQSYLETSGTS
MITF_TRPM1_HTS = activators of MITF-driven TRPM1 promoter activity in SK-MEL-5 cells; SK-MEL-5 TRPM1-promoter luciferase, 24 h; % of positive control, neutral wells = 0; activation, % at 12.5 µM; 300,000 tested, 0.75% active; AID 588334;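 active = mean activation of at least 80% with every replicate also reaching 80%; inconclusive = mean reaches 80% but some replicate falls short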;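 also: 0% = neutral control wells and 100% = parthenolide positive control wells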
esBAF_inh = inhibitors of esBAF chromatin remodeling in mouse ES cells. Bmi1-luciferase knock-in reporter, 24 h; 100% = twice the neutral-well signal. reporter increase, % at 12.5 µM. 350,000 tested, 2% active. AID 602393; in the data active = activation above about 40%; inconclusive = no clear call, values can overlap the other calls;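 also: 0% = median of the plate's neutral control wells and 100% = double that signal; a rise in the Bmi1 reporter signal indicates esBAF inhibition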
Wnt_act = Wnt/beta-catenin pathway activation. 300,000 tested, 1.2% active. Wnt/beta-catenin reporter cell assay, activator, plate reader. activation, % at 9.35 µM; in the data active = activation above about 30%, passing the limit was not always enough; inconclusive = no clear call, values can overlap the other calls;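 also: 0% = neutral control wells and 100% = positive control wells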
SMARCA2_activ = activators of SMARCA2 function; activation, % at 9.1 µM; 370,000 tested, 1% active; MG213 cells, MMTV-luciferase reporter, dexamethasone, overnight; AID 652017; in the data active = activation above about 7.8%;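 also: 0% = vehicle wells and 100% = reference activator wells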
FGF22_binding = binders of recombinant human FGF22 by thermal shift. activity (Tm shift, normalised), % at 9.99 µM. SYPRO orange fluorescence; percent of sucrose octasulfate shift, DMSO zero. 340,000 tested, 1.5% active;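 active = mean Tm shift, scaled 0 neutral to 100 positive control, at about 1.3% or above, every replicate too, limit read from the data; inconclusive = no clear call, values can overlap the other calls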
Active calls of the source: *; ? = inconclusive; / = not tested or not shown. Shown are actives, neighbours in structure and some others; about 4.3% of the full set was active somewhere.

SMILES AF4-AF9_inh MITF_TRPM1_HTS esBAF_inh Wnt_act SMARCA2_activ FGF22_binding
C=CCNc1nc(C(=O)OCC(=O)c2ccccc2)cs1 -0.4 69.4 54.9* 19.1 3.6 0.1
CCCNC(=O)C[C@@H]1C[C@@H]2c3cc(NC(=O)C4CCOCC4)ccc3O[C@@H]2[C@@H](CO)O1 -0.1 / 1.5 / / 0.3
Cc1cc(Nc2ccccc2)n(-c2ccc(C(=O)O)cc2)n1 -2.1 5.4 / 0.2 -3.0 -0.2
CN(CCO)C(=O)c1ccc(-c2nn(C)c(=O)c3ccccc23)cc1 -0.7 -14.1 / 34.1* -2.6 0.1
CCCc1cn(CC[C@H]2CC[C@@H](NC(=O)C3CCCCC3)[C@H](CO)O2)nn1 1.4 / 1.9 / / -0.1
O=C(C[C@@H]1C=C[C@H](NC(=O)Nc2ccc(F)cc2)[C@@H](CO)O1)NCc1ccccn1 -3.2 / -3.0 / / -0.1
COc1ccc(NC(=O)N(C)C[C@@H]2Oc3c(NC(=O)c4cnccn4)cccc3C(=O)N([C@@H](C)CO)C[C@H]2C)cc1 -5.0 / 1.8 / / -0.4
O=C(O)c1ccc2c3n(nc2c1)-c1ccc(Cl)cc1CO3 -1.2 / / 35.8* 3.7 0.4
COc1cccc(/C=C/c2ccccn2)c1O 4.1 67.1 / 41.5* 1.6 0.1
CN(C)C(=O)C[C@@H]1CC[C@@H]2[C@H](COC[C@H](O)CN2CC2CCOCC2)O1 -3.9 / 7.3 / / -0.1
CCOC(=O)c1oc2ccccc2c1N / 42.9 / 4.3 1.9 /
O=C(C[C@H]1CC[C@H]2[C@@H](COC[C@H](O)CN2Cc2cccc(-c3ccncc3)c2)O1)N1CCN(c2ccccc2)CC1 7.7 / 13.6 / / -0.4
CC(=O)N1CCC(=NNc2nc3ccccc3s2)CC1 -2.4 27.8 / 26.7 1.2 0.3
COc1ccccc1C(=O)Nc1nc2cc3c(cc2s1)OCO3 -15.4 65.5 57.5* -1.1 3.8 -0.3
CCOC(=O)c1c(C)[nH]c(C)c1C(=O)CSc1nnnn1-c1ccccc1 / 4.3 1.3 2.6 -3.5 /
O=C(C[C@@H]1CC[C@@H]2[C@H](COC[C@H](O)CN2C(=O)c2ccc3c(c2)OCO3)O1)NC1CCC1 -0.7 / -1.0 / / 0.9
COc1ccc(C(=O)Nc2ccc3c(c2)C(=O)N(C)C[C@H](OC)[C@H](C)CN(C(C)=O)[C@H](C)CO3)cc1 2.6 / -2.0 / / -0.3
COC(=O)c1ccc(COC(=O)c2ccc(CO)cc2)o1 -0.5 -2.1 -3.4 -0.3 2.9 44.0*
COc1ccc(Cl)cc1C(=O)NCCN(C)C / 0.8 / 0.6 -3.0 /
COc1ccc(-n2c(C)cc(C(=O)NC3CCCCC3)c2C)cc1 9.7 43.4 53.7* 17.8 3.7 0.1
COc1ccc(NC(=O)N(C)C[C@@H]2Oc3c(NC(=O)Nc4cccc5ccccc45)cccc3C(=O)N([C@H](C)CO)C[C@@H]2C)cc1 4.3 / -4.2 / / -1.0
CC(=O)Nc1cccc(NC(=O)CS(=O)(=O)c2cn(CC(=O)N3CCOCC3)c3ccccc23)c1 -0.3 -5.6 / -0.3 -0.6 42.9*
COc1ccc(CCNC(=O)CN(c2cc([N+](=O)[O-])ccc2OC)S(C)(=O)=O)cc1OC -1.5 10.6 / -1.2 -1.9 43.3*
C[C@@H]1CN([C@@H](C)CO)C(=O)Cc2cc(NC(=O)c3ccncc3)ccc2O[C@H]1CN(C)S(=O)(=O)c1cn(C)cn1 -1.1 / 0.0 / / 0.0
C[C@H](CO)N1C[C@H](C)[C@H](CN(C)C(=O)Nc2ccc(F)cc2)Oc2ccc(NC(=O)CCN3CCOCC3)cc2CC1=O -2.3 / -6.7 / / -0.5
SMILES AF4-AF9_inh MITF_TRPM1_HTS esBAF_inh Wnt_act SMARCA2_activ FGF22_binding
Cc1ccc(-c2nnc(N(C)C(=O)c3cccnc3)s2)cc1 / 29.1 / 27.5 3.8 /
Cc1cccc(NC(=O)COc2ccc(/C=C\c3[nH]c(=O)[nH]c(=O)c3[N+](=O)[O-])cc2)c1 -2.3 -6.0 / 0.4 -3.4 43.7*
C[C@@H]1CCCCO[C@@H](CN(C)Cc2ccc(C(=O)O)cc2)[C@H](C)CN([C@H](C)CO)C(=O)c2cc(NS(=O)(=O)c3ccc(F)cc3)ccc2O1 -3.2 / -3.7 / / -0.2
CCC(=O)N1CC2(C1)[C@@H](c1ccccc1)[C@@H](CO)N2S(=O)(=O)Cc1ccccc1 -1.5 / / / / -0.2
CC(C)NC(=O)Nc1ccc2c(c1)C(=O)N([C@@H](C)CO)C[C@H](C)[C@H](CN(C)S(=O)(=O)c1ccc(F)cc1)OCCCC[C@H](C)O2 2.3 / -2.5 / / 0.1
CCc1nnc(NC(=O)CS(=O)(=O)Cc2ccccc2)s1 -0.7 -5.7 -10.5 0.1 -2.0 1.5*
CCCNC(=O)c1oc2ccc3c(c2c1C)C(=O)CC(C)(C)O3 / 89.2* -14.9 59.2* 2.6 /
COCC#Cc1ccc2c(c1)O[C@H](CN(C)C(=O)C1CCC1)[C@H](C)CN([C@@H](C)CO)S2(=O)=O -2.8 / 5.1 / / 0.1
CN1C(=O)c2cc(NC(=O)c3cccs3)ccc2OC[C@@H]2O[C@H](CC(=O)N3CCCCC3)CC[C@H]21 -0.5 / -1.2 / / -0.1
CCOC(=O)NCc1ccc2[nH]c(C)cc2c1 -2.8 / -17.0 -2.7 -2.0 -0.2
CC(=O)NCc1ccc(-c2csc(-c3cccs3)n2)cc1 2.6 54.9 53.1* 19.8 5.5 -0.4
COc1cc(C(=O)Nc2ccc(C(C)=O)cc2)c(Br)c(OC)c1OC / 51.4 47.6* 23.0 2.4 /
COCC(=O)N(C)C[C@@H]1Oc2ncc(C#CCC3CCCC3)cc2C(=O)N([C@@H](C)CO)C[C@H]1C 2.1 / -3.3 / / 0.1
CCCn1c(-c2ccc[nH]c2=O)nc2ccccc21 0.2 6.7 -1.2 -1.2 -2.8 0.2
O=C(Nc1ccc(Cc2ccc(NC(=O)Nc3cccnc3)cc2)cc1)Nc1cccnc1 -0.6 / 56.0* -1.8 -1.0 0.0
COc1ccc(C(=O)O/N=C(\N)c2ccncc2)cc1OC / 13.6 23.4 / 2.6 /
Cn1nnnc1SCC(=O)NNC(=O)c1ccc(Cl)cc1 0.4 -6.5 / -3.3 5.3 44.0*
COc1ccc(NC(=O)NCCCN2CCCC2=O)cc1 -2.3 9.2 3.9 7.4 -1.2 -0.1
COC(=O)c1nn(-c2ccc3c(c2)CCN3C(C)=O)cc1O / -71.8 / / -5.0 /
COc1cc(OC)cc(C(=O)Nc2ccc(-n3cnnn3)c(C)c2)c1 -2.9 108.4* / -0.9 6.7 0.1
Cc1ccc2oc(C(=O)N(C)Cc3ccon3)c(C)c2c1 -4.5 112.2* 52.2* 43.6* 6.6 -0.1

Screens from PubChem.
